# Source: PubChem BioAssay AID1053125 (Broad Institute, 2014)
# Results with a measured potency or affinity are listed apart. Activity calls are given as the source filed them.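 How the source made its calls: active means viability loss whose fitted half-maximal concentration is at most twice the top valid tested dose; inconclusive means flat curve with 30 to 70% loss, or poor fit; inactive means the rest.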
# Experiment: HepG2 cell cytotoxicity, dose response, cytotoxicity control, ATP luminescence, cherry-pick, set 6 (AID 1053125);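 further: negative values mean loss of viability signal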
row,SMILES,outcome
1,Cn1cc(C(c2ccccc2OCC(=O)O)c2cn(C)c3ccccc23)c2ccccc21,inactive
2,CCCn1c(=N)c(S(=O)(=O)c2ccccc2)cc2c(=O)n3ccccc3nc21,inactive
3,COc1c(Cl)cc(-c2noc(C)c2C(=O)NCc2ccc3c(c2)OCO3)cc1Cl,inactive
4,CCCCN(CCCC)CC(O)Cn1c2ccccc2c(=O)c2ccccc21 (stereo not given),inactive
5,CCCOc1c(Br)cc(C2C3=C(CCCC3=O)N(C)C3=C2C(=O)CCC3)cc1OC,inactive
6,COc1ccc(CCN=C(N)NS(=O)(=O)c2ccc(F)cc2)cc1,inactive
7,O=C(CCCN1C(=O)CSc2ncccc21)N1CCN(Cc2ccccc2)CC1,inactive
8,O=c1[nH]c(=O)c2nc(-c3ccc(Cl)cc3)cnc2[nH]1,inactive
9,O=c1c2ccccc2n(CC(O)CN2CCCCC2)c2ccccc12 (stereo not given),inactive
10,COc1ccc(S(=O)(=O)Cc2ccc(C(=O)N3CCN(Cc4ccccc4)CC3)o2)cc1,inactive
11,CC1CCN(S(=O)(=O)N2CCC(C(=O)NC3CCCC3)CC2)CC1,inactive
12,Cc1cc(-n2c(=O)c(C#N)cc3c(=O)n4ccccc4nc32)no1,inactive
13,CC(=O)Oc1ccc2cc(-c3nc4ccccc4n3C)c(=O)oc2c1,inactive
14,Cc1cccn2c(=O)c(/C=C(\C#N)C(N)=O)c(Oc3ccccc3)nc12,inactive
15,CCOCCCNc1nc2nc3ccc(C)cn3c(=O)c2cc1C(=O)NCC1CCCO1 (stereo not given),inactive
16,COc1ccccc1NS(=O)(=O)c1cc(NC(=O)CCNC(C)=O)ccc1C,inactive
17,O=C(Nc1ccc2c(c1)OCCO2)c1ccc(NC(=O)C2CCCO2)cc1 (stereo not given),inactive
18,CCOc1ccc2nc(NCCNC(=O)CC)c(C#N)cc2c1,inactive

row,SMILES,outcome
1,COc1ccccc1/C=N/Nc1nc(C)cc(=O)[nH]1,inactive
2,C=CCN1C(=S)CC(c2ccccc2)=Nc2ccccc21,inactive
3,Cc1cccn2c(=O)c3cc(C(=O)NCC4CCCO4)c(=N)n(CC4CCCO4)c3nc12 (stereo not given),inactive
4,O=C(O)c1ccc(N/N=C/c2ccc(-c3ccccc3Cl)o2)cc1,inactive
5,CCn1c(=NC(=O)CSC(C)=O)sc2cc(OC)ccc21,inactive
6,CCc1nc(SCC(=O)c2ccccc2)c2ccccc2n1,inactive
7,CCC(C)n1c(=N)c(C#N)cc2c(=O)n3cccc(C)c3nc21 (stereo not given),inactive
8,CCC(C)n1c(=N)c(C#N)cc2c(=O)n3cc(C)ccc3nc21 (stereo not given),inactive
9,COc1ccc(C(=O)Oc2cc(N)n(S(=O)(=O)c3ccccc3)n2)cc1,inactive
10,COCCNC(=S)N/N=C/c1ccc(-c2ccc([N+](=O)[O-])cc2)o1,inactive
11,CCOc1ccc2nc(NCCCNC(=O)c3cc(OC)c(OC)c(OC)c3)c(C#N)cc2c1,inactive
12,Cn1nc(-c2ccc(Cl)cc2)c2cc(C(=O)N3CCN(c4ccccc4)CC3)sc21,inactive
13,COc1ccc(C2c3ccc(O)cc3Oc3ncn4nc(-c5ccccn5)nc4c32)cc1 (stereo not given),inactive
14,CCn1c2ccccc2c(=O)c2ccccc21,inactive
15,Cc1c(C(=O)NCc2ccc(Cl)c(Cl)c2)sc(=O)n1Cc1cccc(F)c1,inactive
16,COc1ccc(C2CC(c3ccccc3)=NN2c2ccc(C(N)=O)cc2)cc1 (stereo not given),inactive
17,O=C(NCc1ccc(F)cc1)C1CCCN1C(=O)Nc1cccc(F)c1 (stereo not given),inactive
